Hit rate of the full screen: of about 300,000 compounds, about 5,200 (1.7%) were called active. The list comes from a sample in which actives are over-represented; it also holds similar structures and randomly drawn compounds. Values without a mark were called inactive.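 The calls were made as follows: active = mean replicate activation of at least 50% with a set share of replicates each reaching 50%; inconclusive = only one of those two conditions met; inactive = mean below 50% and too few replicates reaching it.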

The assay in a line: HSF-1 response element luciferase induction – NIH3T3-HGL cells, MG132 stress, luminescence, single point, primary screen (AID 504408).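 Also: 0% = median of the neutral control wells and 100% = twice that signal.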 The following applies: NIH3T3-HGL HSF-1 luciferase reporter, MG132, 8 h; at 9 µM; hits give high values; 100% = twice DMSO control signal.
Take `COC(=O)CNC(c1ccccc1Cl)c1cc(Br)ccc1NC(=O)CCN1CCOCC1` (configuration not stated): the activation was 57.8% (active).
On to `CCCNC(=O)CCn1cc(-c2ccc(OC)cc2)nc1CCN`, for which the activation is -10.4%.
The result for `CCN(C(=O)CSc1ncnc2c1cnn2-c1ccccc1)C1CCS(=O)(=O)C1` (configuration not stated) reads -4.69%; that for `Cc1ccc(S(=O)(=O)N2CCN(C(=O)Cc3sc(C)nc3-c3ccc(F)cc3)CC2)c(C)c1`, 5.21%.
On to `Cc1ccc(S(=O)(=O)c2nnn3c2nc(N2CCN(c4ccccn4)CC2)c2ccccc23)cc1`, for which the activation is 30.6%.
With `O=C(NCc1ccccn1)Nc1ccc(Cl)cc1`, the activation was -2.45%.
With `Cc1ccc(CNS(=O)(=O)CCNC(=O)c2ccccc2)cc1`, the activation was -0.388%.
The value for `O=C(COC(=O)c1ccccc1SCC(=O)N1CCCC1)Nc1ccccc1OC(F)F` was 5.14%; that for `Cc1ccc(-c2csc(NC3OC(=O)c4ccccc43)n2)cc1` (configuration not stated) was 81.1% (active); that for `CCCCn1c(N)c(N(CCOC)C(=O)COc2c(C)cccc2C)c(=O)[nH]c1=O` was -3.47%.
In the case of `COC(=O)[C@@]12CCCN1[C@H](c1ccc(-c3ccc(F)cc3)c(OC)c1)[C@H]1C(=O)N(C)C(=O)[C@H]12`, the activation was 42.9%.
As for `COc1cc2c(cc1OC)C(C)N(S(=O)(=O)c1cnc(Cl)c(Cl)c1)CC2` (configuration not stated), the activation was 227% (active).
As for `CC(OC(=O)c1ccc(-n2cnnn2)cc1)C(=O)NCc1ccccc1` (configuration not stated), the activation is -14%.
With `COc1ccc(CCNc2cc(N3CCN(C(=O)c4ccccc4OC)CC3)ccc2[N+](=O)[O-])cc1OC`, the activation is 22.3%.
The result for `CC(C)COc1ccc(C(=O)OCC(=O)NCCC2=CCCCC2)cc1` reads -2.4%.
The value for `COc1ccc(C2CC(c3ccccc3)=NN2C(=O)c2ccc(Cl)c([N+](=O)[O-])c2)cc1` (configuration not stated) was 73.2% (active).
For the molecule `Cc1ccc(S(=O)(=O)N2CCN(C(=O)c3ccc(-n4cncn4)c([N+](=O)[O-])c3)CC2)cc1`, the activation is -21.4%.
As for `COc1ccc(N2CCN(C(=O)c3ccc4c(Cl)c5c(nc4c3)CCCC5)CC2)cc1`, the activation was -1.04%.
The value for `Cc1ccc(C(=O)OCC(=O)N2CC(C)CC(C)C2)cc1S(=O)(=O)N1CCCCC1` (configuration not stated) was 1.62%; that for `O=S(=O)(NCCCc1ccccc1)c1ccc(Br)cc1` was 11.6%.
With `COc1ccc(S(=O)(=O)Nc2ccc3c(c2)OCO3)cc1Cl`, the activation is -5.83%.
As to `Cc1ccc(N(Cc2ccc(C(=O)Nc3ccccc3C(=O)NCc3ccco3)cc2)S(C)(=O)=O)cc1C`, the activation was 87.4% (active).
For the molecule `O=[N+]([O-])c1ccccc1/C=C/CN1CCCC(CO)C1` (configuration not stated), the activation is -4.33%.
For `N#C/C(=C(\O)C(F)(F)F)c1nnc2n1CCCCC2`, the activation is 55.4% (active).
Consider `COc1ccccc1-n1nnnc1S(=O)(=O)Cc1ccc(Cl)cc1`, for which the activation is 235% (active).
Turning to `Cc1cc(=O)oc2cc(OC(C)C(=O)NCCc3ccc(S(N)(=O)=O)cc3)ccc12` (configuration not stated), the activation was 12.2%.
The value for `CCOC(=O)/C(C#N)=C/c1ccc(N2CCCCC2)cc1` was 54.1% (active); that for `Cc1c(NC(=O)CN(C)CC(=O)Nc2ccc(F)c(F)c2F)c(=O)n(-c2ccccc2)n1C` was 1.95%; that for `COc1ccccc1C(=O)NC(=O)COC(=O)C1CC1` was 16%.
The value for `N=c1oc2ccccc2cc1C(=O)N/N=C/c1ccccc1` was 22.1%; that for `CCCNC(=O)c1ccc(Cl)c(Cl)c1` was 8.76%; that for `Cc1c(C(N)=O)sc2ncn(CCOc3ccccc3)c(=O)c12` was 58.5% (active).
The result for `Cc1ccc(CSCC(=O)N(C)CC(=O)Nc2cccc(F)c2)cc1` reads 4.88%; that for `Oc1ccc(CN2CCN(c3ncccn3)CC2)cc1`, 7.28%; that for `Cc1ccc(C(=O)N/N=C/c2cccc3ccccc23)cn1`, 15.6%.
As for `CC(C)N(Cc1nnc(-c2ccc(Cl)cc2)o1)C(=O)C1=COCCO1`, the activation was -12.7%.
Regarding `COc1ccccc1NC(=O)Nc1nc(CC(=O)Nc2ccccc2F)cs1`, the activation is 23.4%.
As to `CCN1C(=O)[C@@H]2[C@@H](c3ccc(-c4ccccc4)cc3)N3CCCC[C@@]3(C(=O)OC)[C@@H]2C1=O`, the activation was 16.1%.
The result for `CCc1nnc(NC(=O)/C=C/c2ccc(C)o2)s1` reads 3.89%; that for `COc1ccc2c(c1OC)C(=O)OC2Nc1nc(-c2ccccc2)cs1` (configuration not stated), 139% (active); that for `O=C(COC(=O)c1ccc([N+](=O)[O-])cc1Cl)NC(=O)c1ccccc1`, -8.14%.
For the molecule `Cc1cc(C)c(-c2c(O)c3ccccc3n(C)c2=O)c(C)c1`, the activation was -9.47%.
The value for `O=C(O)c1cc(Cl)c(Cl)cc1C(=O)Nc1cccc2ncccc12` was 56.4% (active); that for `COc1cc2ccccc2cc1C(=O)Nc1ccc(N2CCOCC2)cc1` was 4.47%.
Take `CCCc1cc(C(=O)Nc2ccc(Cl)cn2)cs1`: the activation was 43.8%.
The value for `Brc1cnc2ccccc2c1N1CCCCC1` was 4.42%; that for `O=C(CSc1ccc(-c2ccc(-n3cccn3)cc2)nn1)Nc1ccc([N+](=O)[O-])cc1` was 8.59%.
The value for `Cn1c2ccccc2c(=O)c2c(=O)n(Cc3ccco3)c(COc3ccccc3)nc21` was 17.1%.
For `CN(CC(=O)NNC(=O)CNC(=O)c1ccccc1Cl)S(=O)(=O)c1ccc(Cl)cc1`, the activation is -6.99%.
The result for `COc1cccc(COC(=O)C2CCN(S(=O)(=O)c3cccs3)CC2)c1OC` reads 1.63%.
The result for `CCOC(=O)c1ccc(Nc2cc3ccccc3c(=O)[nH]2)cc1` reads -14.6%.
The result for `COC(=O)c1c(C)oc2ccc(N(C(=O)Oc3ccccc3)S(=O)(=O)c3ccccc3)cc12` reads 74.4% (active); that for `Cc1ccc(C(=O)OCc2nc(N)nc(Nc3ccccc3C)n2)cc1`, -1.52%; that for `COc1ccc(S(=O)(=O)N2CCCC2CNC(=O)C(=O)NC2CC2)cc1` (configuration not stated), 5.75%.
Turning to `CCCN(CCC)c1nc2c(C)cccn2c(=O)c1/C=C1/SC(=S)N(Cc2ccco2)C1=O`, the activation was 99% (active).
The result for `O=[N+]([O-])c1cccc(C=NN=Cc2ccccc2O)c1` reads -25.2%; that for `Cc1noc(C)c1COc1ccccc1C(=O)N(C)CC(=O)Nc1cccc(F)c1`, -1.32%.
Consider `CCOc1ccc(C(C)=O)cc1COC(=O)CN1C(=O)NC2(CCCC2)C1=O`, for which the activation was -13.7%.
The value for `CCCNC(=O)c1onc(CSc2ccc(F)cc2)c1C(=O)NC(C)C` was -0.0105%; that for `COc1ccc(C2CC(c3cccs3)=NN2c2nc(C)c(C(C)=O)s2)cc1OC` (configuration not stated) was 149% (active); that for `CC1C(=O)N2CCCc3cc(S(=O)(=O)NCc4ccc(F)cc4)cc1c32` (configuration not stated) was 5.48%.
In the case of `COc1ccc(CCNc2nc(-c3cccc(NC(C)=O)c3)cs2)cc1OC`, the activation is -4.33%.
As for `CCN(CC(=O)Nc1ccc(NC(C)=O)cc1)C(=O)C1CC(=O)N(Cc2ccc(C)cc2)C1` (configuration not stated), the activation is 3.94%.
The result for `CSc1nc(-c2ccccc2)nc(C(Cl)Cl)n1` reads 84.8% (active).
The result for `CN(Cc1c(F)cccc1Cl)C(=O)CNC(=O)c1ccc2c(c1)OCO2` reads -4.62%.
The value for `CCN(CC)CCn1c2c(c(SCC(=O)Nc3nc4ccccc4s3)nc1=O)CCCC2` was -7.63%.
In the case of `COc1cccc(NC(=O)CSc2nnc(-c3cccnc3)o2)c1`, the activation was 11.6%.
As for `Cc1ccc(C)c(-c2nnc(NC(=O)CS(=O)(=O)c3ccccc3)o2)c1`, the activation was -10.1%.
For `COc1ccc(C(C#N)(CC(=O)O)c2cnccn2)cc1OC` (configuration not stated), the activation was -7.73%.
The result for `Cc1[nH]c(=O)c(C(=O)/C=C/c2ccccc2)c2c1CCCC2` reads 71% (active); that for `CC(=O)Nc1ccc(C(=O)NNC(=O)CCCCC(=O)NNC(=O)c2ccc(NC(C)=O)cc2)cc1`, 0.0985%; that for `Cn1cc([N+](=O)[O-])c(C(=O)Nc2cnn(Cc3ccc(F)cc3)c2)n1`, 65.1% (active).
The result for `CCCCCCCNC(=O)C1(CC2CC(c3cccc(Br)c3)=NO2)CCN(C(=O)c2cc(OCC)c(OCC)c(OCC)c2)CC1` (configuration not stated) reads 4.29%; that for `COC(=O)c1cc(NC(=O)Cc2ccccc2[N+](=O)[O-])ccc1Cl`, -11.7%.
As to `CCCn1nc(C(=O)NNC(=O)CCOc2ccccc2OCC)c2ccccc2c1=O`, the activation is 2.86%.
`CCOc1ccc(C(=O)Nc2cc(Cl)ccc2-n2cncn2)cc1OC`: the activation is -15.6%.
The value for `Cc1ccc(Nc2nc(-c3ccc(O)cc3O)cs2)nc1` was -44.2%.
The result for `O=C(Cc1ccc(Br)cc1)NCCc1ccccc1` reads 18.4%.
In the case of `COc1ccc(C(C(=O)NC(C)(C)C)N(C(=O)Cn2nnc3ccccc32)c2ccc(C(C)=O)cc2)cc1O` (configuration not stated), the activation is 1.15%.
Take `COc1ccccc1CCNC(=O)C(=O)NCCC1CCCCN1S(=O)(=O)c1cccs1` (configuration not stated): the activation was 18%.
On to `Cc1ccccc1Nc1nc(N)nc(CSc2ccccc2)n1`, for which the activation is 118% (active).
Take `O=C(Nc1cc(S(=O)(=O)N2CCOCC2)ccc1OCC(F)(F)F)c1ccc(N2CCCC2=O)cc1`: the activation was -1.99%.
The value for `C/C(=N\NC(=S)Nc1ccc(C)cc1)c1cc2ccccc2o1` was 7.68%; that for `Cc1cccc(C(=O)NCc2nnc(SC(C)C(=O)Nc3nnc(C)s3)n2C)c1` (configuration not stated) was -1.45%.
The result for `O=C(Nc1ccc2nc3n(c(=O)c2c1)CCCC3)c1ccc(Cl)nc1` reads 3.58%.
The result for `CCOC(=O)c1cnc(-c2ccccc2)nc1Oc1ccc(C)cc1` reads 88.3% (active); that for `O=C(Nc1ccccc1)c1ccc2c(c1)OCCCO2`, 12.7%.
`Cc1ccc(-n2nc(C)c(/C=N/NC(=O)c3cccs3)c2Cl)cc1`: the activation was -8.54%.
Turning to `CCOC(=O)N1CCN(Cc2nc3cc(NC(C)=O)ccc3n2C)CC1`, the activation was -12.5%.
The value for `OCc1ccc(-c2ccccc2)c(-c2ccccc2)c1` was -0.0415%; that for `CN1CCN(C2Cc3ccc(Cl)cc3Sc3ccc(F)cc32)CC1` (configuration not stated) was -3.39%.
Consider `Cc1ccc(SCCC(=O)Nc2cc(C)on2)cc1`, for which the activation is -5.42%.
